Assay results from PubChem BioAssay (NCATS).
Values joined by “and” are separate entries in the source; they are usually repeats but may differ in a detail not shown here. Equal entries are not always repeated. Results filed as inconclusive are left out. Active and inactive are the calls of the source. Calls follow the shape of the dose curve; as a rule, active = well fitted curve in the direction sought with a large enough effect; inconclusive = small, poorly fitted or top-dose-only effect, or another doubt; inactive = no such curve, though single readings can be large; an effect the other way counts as inactive or inconclusive.

Tests used:
[1] = qHTS of pediatric cancer cell lines to identify multiple opportunities for drug repurposing: Primary screen for BT-37 cells (AID 1347094); also: series mostly up to about 57 µM
Procedure, shortened: (§1)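 CRCs from 8- or 11-point titrations (lowest final 0.59 nM NPC, 0.78 nM MIPE). Cell viability: CellTiter-Glo after 48 h incubation, 15 min room-temperature development, luminescence imaging.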

[2] = qHTS of pediatric cancer cell lines to identify multiple opportunities for drug repurposing: Primary screen for NB-EBc1 cells (AID 1347095)
Procedure, shortened: as §1

[3] = qHTS of pediatric cancer cell lines to identify multiple opportunities for drug repurposing: Primary screen for U-2 OS cells (AID 1347096); also: nearly all actives have a fitted effect of over 50% in size
Procedure, shortened: (§2)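 Cells (500-1,000/well) rested 5 h, then received compounds for 48 h; metabolically active cells were measured by CellTiter-Glo luminescence. Final concentrations spanned up to 46 µM (MIPE, 11-point) or 0.59 nM-46 µM (NPC, 8-point) in primary screens, 11-point in follow-ups.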

[4] = qHTS of pediatric cancer cell lines to identify multiple opportunities for drug repurposing: Primary screen for Saos-2 cells (AID 1347097); also: nearly all actives have a fitted effect of over 40% in size; also: potency is read from the fitted curve at half-maximal effect
Procedure, shortened: as §1

[5] = qHTS of pediatric cancer cell lines to identify multiple opportunities for drug repurposing: Primary screen for SK-N-SH cells (AID 1347098); also: nearly all actives have a fitted effect of over 65% in size; also: potency is read from the fitted curve at half-maximal effect
Procedure, shortened: as §2

[6] = qHTS of pediatric cancer cell lines to identify multiple opportunities for drug repurposing: Primary screen for NB1643 cells (AID 1347099); also: nearly all actives have a fitted effect of over 50% in size; also: potency is read from the fitted curve at half-maximal effect
Procedure, shortened: as §1

[7] = qHTS of pediatric cancer cell lines to identify multiple opportunities for drug repurposing: Primary screen for LAN-5 cells (AID 1347100); also: potency is read from the fitted curve at half-maximal effect
Procedure, shortened: as §2

[8] = qHTS of pediatric cancer cell lines to identify multiple opportunities for drug repurposing: Primary screen for BT-12 cells (AID 1347101); also: nearly all actives have a fitted effect of over 25% in size; also: potency is read from the fitted curve at half-maximal effect
Procedure, shortened: as §2

[9] = qHTS of pediatric cancer cell lines to identify multiple opportunities for drug repurposing: Primary screen for Rh18 cells (AID 1347102); also: nearly all actives have a fitted effect of over 65% in size; also: potency is read from the fitted curve at half-maximal effect
Procedure, shortened: as §2

[10] = qHTS of pediatric cancer cell lines to identify multiple opportunities for drug repurposing: Primary screen for OHS-50 cells (AID 1347103); also: nearly all actives have a fitted effect of over 40% in size; also: potency is read from the fitted curve at half-maximal effect
Procedure, shortened: as §2

[11] = qHTS of pediatric cancer cell lines to identify multiple opportunities for drug repurposing: Primary screen for RD cells (AID 1347104); also: nearly all actives have a fitted effect of over 55% in size
Procedure, shortened: as §1

[12] = qHTS of pediatric cancer cell lines to identify multiple opportunities for drug repurposing: Primary screen for control Hh wild type fibroblast cells (AID 1347106); also: nearly all actives have a fitted effect of over 55% in size; also: potency is read from the fitted curve at half-maximal effect
Procedure, shortened: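 Viability after 48 h compound treatment at 37C, 500-1,000 cells/well, read as ATP luminescence with CellTiter-Glo. Primary screens used 11-point (MIPE, 0.78 nM-46 µM) or 8-point (NPC, 0.59 nM-46 µM) final concentrations; follow-up screens used 11-point dilutions.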

[13] = qHTS of pediatric cancer cell lines to identify multiple opportunities for drug repurposing: Primary screen for Rh30 cells (AID 1347107); also: series mostly up to about 46 µM; nearly all actives have a fitted effect of over 75% in size
Procedure, shortened: as §2

[14] = qHTS of pediatric cancer cell lines to identify multiple opportunities for drug repurposing: Primary screen for Rh41 cells (AID 1347108);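 also: series mostly up to about 46 µM; luminescence drop marks cytotoxic hits; nearly all actives have a fitted effect of over 70% in size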
Procedure, shortened: as §1

[15] = qHTS of pediatric cancer cell lines to identify multiple opportunities for drug repurposing: Primary screen for MG 63 (6-TG R) cells (AID 1347105); also: nearly all actives have a fitted effect of over 50% in size; also: potency is read from the fitted curve at half-maximal effect
Procedure, shortened: as §1

[16] = qHTS of pediatric cancer cell lines to identify multiple opportunities for drug repurposing: Primary screen for SK-N-MC cells (AID 1347093); also: potency is read from the fitted curve at half-maximal effect
Procedure, shortened: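 Metabolically active cells were quantified by ATP-dependent luminescence (CellTiter-Glo, 15 min at room temperature) following 48 h treatment. Cells had been plated at 500-1,000 per well and settled for 5 h beforehand.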

[17] = qHTS of pediatric cancer cell lines to identify multiple opportunities for drug repurposing: Confirmatory screen for A673 cells (AID 1347110);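 also: cells exposed to compound for 48 h before the viability read; nearly all actives have a fitted effect of over 65% in size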; also: potency is read from the fitted curve at half-maximal effect
Procedure, shortened: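 Concentration-response curves came straight from titrations: 11 points (0.78 nM to 46 µM) for MIPE and several concentrations (0.59 nM to 46 µM) for NPC in primary, 11 points in follow-up. Readout: ATP luminescence at 48 h.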

[18] = qHTS of pediatric cancer cell lines to identify multiple opportunities for drug repurposing: Confirmatory screen for SK-N-MC cells (AID 1347111);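 also: potency is read from the fitted curve at half-maximal effect; cells exposed to compound for 48 h before the readout; nearly all actives have a fitted effect of over 70% in size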
Procedure, shortened: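 Seed 500-1,000 cells/well; rest 5 h at 37 degrees C. Pin-transfer compounds, 11-point titration. Incubate 48 h. Add CellTiter-Glo, 15 min RT, read luminescence.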

[19] = qHTS of pediatric cancer cell lines to identify multiple opportunities for drug repurposing: Confirmatory screen for NB1643 cells (AID 1347109); also: nearly all actives have a fitted effect of over 45% in size
Procedure, shortened: as §2

[20] = qHTS of pediatric cancer cell lines to identify multiple opportunities for drug repurposing: Confirmatory screen for BT-12 cells (AID 1347112); also: nearly all actives have a fitted effect of over 55% in size
Procedure, shortened: as §2

Measured: Potency

c1ccc2[nH]c(-c3cscn3)nc2c1
not listed: [15] | [16] | [17] | [18] | [19] | [20]
inactive: all other assays above

C[C@H](Cn1cnc2c(N)ncnc21)OCP(=O)(O)O
not listed: [5] | [7] | [16] | [17] | [18] | [19] | [20]
inactive: all other assays above

Oc1ccc2ccccc2c1SSc1c(O)ccc2ccccc12
active: [5] 19.2 µM | [6] 26.4 µM | [12] 23.5 µM
inactive: [3]

C[C@@H](c1ncncc1F)[C@](O)(Cn1cncn1)c1ccc(F)cc1F
inactive: [1] | [2] | [3] | [5] | [6] | [7] | [8] | [9] | [11] | [12]

CCOC(=O)C(C)Oc1cccc2c(=O)n(CC(=O)Nc3ccc4c(c3)OCCO4)ccc12 (centres undefined)
not listed: [6] | [16] | [17] | [18] | [19] | [20]
inactive: all other assays above

Cc1ccc(C)c(OCCCC(C)(C)C(=O)O)c1
not listed: [6] | [8] | [13] | [16] | [17] | [18] | [19] | [20]
inactive: all other assays above

N=C(N=C(N)N)N1CCOCC1
not listed: [4] | [5] | [16] | [17] | [18] | [19] | [20]
inactive: all other assays above

CCOC(=O)C1=C[C@@H](OC(CC)CC)[C@H](NC(C)=O)[C@@H](N)C1
not listed: [7] | [16] | [17] | [18] | [19] | [20]
inactive: all other assays above

Cc1ccc(C(=O)c2cc(O)c(O)c([N+](=O)[O-])c2)cc1
inactive: [3] | [5] | [6] | [8] | [9] | [11] | [15] | [12] | [14]
active: [16] 23.7 µM and 18.7 µM

O=C(NC(Cc1cc(=O)[nH]c2ccccc12)C(=O)O)c1ccc(Cl)cc1 (centres undefined)
not listed: [4] | [6] | [16] | [17] | [18] | [19] | [20]
inactive: all other assays above

O=c1cc(N2CCOCC2)oc2c(-c3ccccc3)cccc12
inactive: [3] | [12]
active: [16] 9.35 µM | [6] 20.9 µM | [10] 2.73 µM

Cc1cccc(C)c1OCC(=O)N[C@@H](Cc1ccccc1)[C@@H](O)C[C@H](Cc1ccccc1)NC(=O)[C@H](C(C)C)N1CCCNC1=O
inactive: [3] | [9] | [15] | [12]
active: [16] 29.6 µM | [6] 20.9 µM | [10] 27.3 µM

Cc1cccc(C#Cc2ccccc2)n1
inactive: [2] | [3] | [7] | [8] | [9] | [12]

CCCc1cc(=O)[nH]c(=S)[nH]1
not listed: [2] | [7] | [15] | [16] | [17] | [18] | [19] | [20]
inactive: all other assays above

O=C(c1ccccc1)c1ccc2n1CCC2C(=O)O (centres undefined)
not listed: [5] | [16] | [17] | [18] | [19] | [20]
inactive: all other assays above

O=C(O)c1cccc(-c2noc(-c3ccccc3F)n2)c1
inactive: [2] | [3] | [4] | [5] | [7] | [8] | [9] | [10] | [11] | [15] | [12]

O=C(NCC1CCCCN1)c1cc(OCC(F)(F)F)ccc1OCC(F)(F)F (centres undefined)
inactive: [3] | [9] | [11] | [15] | [12] | [13] | [14]
active: [17] 1.31 µM | [18] 7.37 µM

Cc1nc(-c2ccc(OCC(C)C)c(C#N)c2)sc1C(=O)O
not listed: [4] | [13] | [15] | [16] | [17] | [18] | [19] | [20]
inactive: all other assays above

Nc1nc(N)c(N=O)c(OCC2CCCCC2)n1
inactive: [13]
active: [16] 3.32 µM | [5] 24.1 µM | [6] 18.7 µM | [9] 18.7 µM | [10] 15.3 µM | [15] 11.8 µM

C[C@@H](N)C1CCC(C(=O)Nc2ccncc2)CC1 (some centres undefined)
not listed: [4] | [5] | [7] | [16] | [17] | [18] | [19] | [20]
inactive: all other assays above

OC(CN1CCN(c2cccc(Cl)c2)CC1)C(c1ccccc1)c1ccccc1 (centres undefined)
inactive: [3] | [9] | [12] | [14]
active: [16] 10.5 µM | [4] 18.7 µM | [5] 15.2 µM | [10] 24.3 µM

O=c1ccc2ccc(O)c(O)c2o1
inactive: [1] | [3] | [4] | [9] | [15] | [12]

Cc1cc(O)c2c(c1)C(=O)c1cc(O)cc(O)c1C2=O
inactive: [3] | [5] | [7] | [8] | [9] | [10] | [11] | [15] | [12]

O=C(O)CCNC(=O)c1ccc(N=Nc2ccc(O)c(C(=O)O)c2)cc1
not listed: [5] | [13] | [15] | [16] | [17] | [18] | [19] | [20]
inactive: all other assays above

Cn1c(NCCN(CCO)CCCc2ccc([N+](=O)[O-])cc2)cc(=O)n(C)c1=O
inactive: [2] | [3] | [4] | [5] | [8] | [9] | [15] | [12] | [13] | [14]

CS(=O)(=O)OCCCCOS(C)(=O)=O
active: [17] 16.5 µM
not listed: [1] | [2] | [4] | [15] | [16] | [18]
inactive: all other assays above

Clc1ccc(C(Cn2ccnc2)OCc2c(Cl)cccc2Cl)c(Cl)c1 (centres undefined)
active: [10] 19.5 µM and 24.3 µM
inactive: [3] | [5] | [9] | [15] | [12] | [13] | [14]

Cc1c(OCC(F)(F)F)ccnc1CS(=O)c1nc2ccccc2[nH]1 (centres undefined)
inactive: [2] | [3] | [4] | [5] | [6] | [8] | [9] | [11] | [12] | [13] | [14]

Cc1ccc(Nc2nccc(N(C)c3ccc4c(C)n(C)nc4c3)n2)cc1S(N)(=O)=O
active: [16] 8.41 µM and 16.6 µM | [7] 18.7 µM | [8] 12.3 µM and 15.3 µM | [9] 16.6 µM | [10] 5.5 µM | [18] 18.5 µM
inactive: [6] | [12] | [13]

CN(C)c1ccc(O)c2c1C[C@H]1C[C@H]3[C@H](N(C)C)C(=O)C(C(N)=O)=C(O)[C@@]3(O)C(=O)C1=C2O
not listed: [1] | [7] | [8] | [16] | [18]
inactive: all other assays above
